# Measured values reported in PubChem BioAssay (EPA / NIEHS).
# The source made the active and inactive calls. The calls were made as follows: active = hit-call score of the fitted dose curve at least 0.9, where 1 is the maximum; inactive = score below 0.9.
# Experiments:
# [1] = ATG_E_Box_CIS: Attagene CIS-FACTORIAL HepG2 Assay for human Enhancer Box (E-box) (AID 2282936); details: HepG2 E-box cis-reporter transcription, actives raise or lower the signal
# Summary of the method: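 First, HepG2 cells receive multiple cis-regulated reporter constructs by transient transfection. Next, chemicals are applied for 24 h. Finally, reporter mRNA is quantified via RT-PCR and capillary electrophoresis, with DMSO as baseline.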
# [2] = ATG_M_61_CIS: Attagene CIS-FACTORIAL HepG2 Assay for M61 Transcription Factor (Internal Marker) (AID 2282937); details: HepG2 Attagene CIS-FACTORIAL M61 internal marker reporter; actives raise or lower the signal
# Summary of the method: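 HepG2 cells transiently transfected with multiplexed cis-promoter reporter units reporting endogenous transcription factor activity, measured 24 h after dosing. Reporter mRNA quantified by RT-PCR and capillary electrophoresis; bidirectional fit against DMSO baseline.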
# [3] = ATG_EGR_CIS: Attagene CIS-FACTORIAL HepG2 Assay for human Early Growth Response 1 (EGR1) (AID 2282938); details: HepG2 Attagene CIS-FACTORIAL EGR reporter mRNA; actives raise or lower the signal
# Summary of the method: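 HepG2 cells transiently transfected with cis-element-driven multiplexed reporter units, dosed for 24 h. EGR1-element reporter mRNA quantified by RT-PCR, 6-FAM labelling, HpaI digestion and capillary electrophoresis; bidirectional fit versus DMSO.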
# [4] = ATG_M_19_CIS: Attagene CIS-FACTORIAL HepG2 Assay for M19 Transcription Factor (Internal Marker) (AID 2282939); details: HepG2 Attagene CIS-FACTORIAL M19 internal marker reporter; actives raise or lower the signal
# Summary of the method: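 Signals come from fluorescence of labelled reporter-specific PCR fragments resolved by capillary electrophoresis, following 24 h treatment of HepG2 cells transfected with cis-promoter reporter units; activity was fitted in both directions relative to DMSO.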
# [5] = ATG_ERE_CIS: Attagene CIS-FACTORIAL HepG2 Assay for Estrogen Response Element (ERE) (AID 2282940); details: HepG2 ERE cis-reporter, Attagene RNA transcript; actives raise or lower the signal
# Summary of the method: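 Fluorescence of capillary-separated, FAM-labelled reporter cDNA fragments indicates reporter mRNA levels in HepG2 cells exposed to chemicals for 24 h. Transient transfection with cis-regulated units; data fitted in both directions against DMSO.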
# [6] = ATG_Ets_CIS: Attagene CIS-FACTORIAL HepG2 Assay for human Erythroblast Transformation Specific (ETS) (AID 2282941); details: HepG2 ETS cis-reporter transcription, actives raise or lower the signal
# Summary of the method: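 HepG2 cells transiently transfected with cis-promoter reporter transcription units were dosed for 24 h; reporter mRNA was measured by RT-PCR, 6-FAM primer extension, HpaI digestion and capillary electrophoresis, with bidirectional fitting against DMSO baseline.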
# [7] = molecular target: Hepatocyte nuclear factor 3-beta (Homo sapiens) (UniProt Q9Y261); experiment: ATG_FoxA2_CIS: Attagene CIS-FACTORIAL HepG2 Assay for human Forkhead box A2 (FOXA2) (AID 2282942); details: HepG2 cis-reporter transcription factor activity, 24 h; actives raise or lower the signal
# Chain of Hepatocyte nuclear factor 3-beta (Homo sapiens) (Q9Y261 whole entry, looked up): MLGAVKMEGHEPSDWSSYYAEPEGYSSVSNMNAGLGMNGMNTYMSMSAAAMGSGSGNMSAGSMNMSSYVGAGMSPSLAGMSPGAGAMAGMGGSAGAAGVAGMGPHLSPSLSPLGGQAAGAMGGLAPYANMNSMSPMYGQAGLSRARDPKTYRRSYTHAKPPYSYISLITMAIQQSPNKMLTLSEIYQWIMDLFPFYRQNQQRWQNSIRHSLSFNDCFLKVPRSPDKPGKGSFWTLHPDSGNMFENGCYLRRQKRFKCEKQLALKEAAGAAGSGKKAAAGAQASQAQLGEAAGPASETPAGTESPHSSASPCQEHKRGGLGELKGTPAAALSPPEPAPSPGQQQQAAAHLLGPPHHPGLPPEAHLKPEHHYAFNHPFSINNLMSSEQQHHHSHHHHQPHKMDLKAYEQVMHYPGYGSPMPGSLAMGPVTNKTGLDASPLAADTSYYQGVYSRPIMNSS
# Summary of the method: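 HepG2 transiently transfected with a multiplexed cis-promoter reporter library read endogenous FOXA2 activity. After 24 h compound exposure, reporter mRNA was quantified by RT-PCR, HpaI digestion and capillary electrophoresis. Bidirectional fit against DMSO.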
# [8] = ATG_FoxO_CIS: Attagene CIS-FACTORIAL HepG2 Assay for human Forkhead box O (FoxO) (AID 2282943); details: HepG2 Attagene cis-reporter, FoxO element, mRNA; actives raise or lower the signal
# Summary of the method: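 HepG2 cells transiently transfected with cis-element-driven reporter units report endogenous FoxO activity. After 24 h chemical exposure, reporter mRNA quantified by RT-PCR, fluorescent labeling, HpaI digestion and capillary electrophoresis; bidirectional fit versus DMSO.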
# [9] = ATG_GATA_CIS: Attagene CIS-FACTORIAL HepG2 Assay for human GATA Binding Protein (AID 2282944); details: HepG2 GATA cis-element reporter, Attagene multiplex mRNA; actives raise or lower the signal
# Summary of the method: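 After transfecting HepG2 cells with multiple cis-regulated reporter units, chemicals are dosed for 24 h; isolated RNA undergoes RT-PCR and fluorescent labeling before capillary electrophoresis, with activity expressed against DMSO.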
# [10] = ATG_GLI_CIS: Attagene CIS-FACTORIAL HepG2 Assay for human Zinc Finger Protein GLI1 (AID 2282945); details: HepG2, Attagene cis-factorial reporter mRNA, GLI element; actives raise or lower the signal
# Summary of the method: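 Transiently transfected HepG2 cells report endogenous transcription factor activity via cis-element-driven reporter units. After 24 h compound exposure, reporter mRNA was measured by RT-PCR with capillary electrophoresis; bidirectional fitting against DMSO baseline.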
# [11] = molecular target: Bile acid receptor (Homo sapiens) (UniProt Q96RI1); experiment: ATG_IR1_CIS: Attagene CIS-FACTORIAL HepG2 Assay for human Nuclear Receptor Subfamily 1 Group H Member 4 (NR1H4), IR1 submotif (AID 2282946); details: IR1 reporter transcription, actives raise or lower the signal
# Chain of Bile acid receptor (Homo sapiens) (Q96RI1 whole entry, looked up): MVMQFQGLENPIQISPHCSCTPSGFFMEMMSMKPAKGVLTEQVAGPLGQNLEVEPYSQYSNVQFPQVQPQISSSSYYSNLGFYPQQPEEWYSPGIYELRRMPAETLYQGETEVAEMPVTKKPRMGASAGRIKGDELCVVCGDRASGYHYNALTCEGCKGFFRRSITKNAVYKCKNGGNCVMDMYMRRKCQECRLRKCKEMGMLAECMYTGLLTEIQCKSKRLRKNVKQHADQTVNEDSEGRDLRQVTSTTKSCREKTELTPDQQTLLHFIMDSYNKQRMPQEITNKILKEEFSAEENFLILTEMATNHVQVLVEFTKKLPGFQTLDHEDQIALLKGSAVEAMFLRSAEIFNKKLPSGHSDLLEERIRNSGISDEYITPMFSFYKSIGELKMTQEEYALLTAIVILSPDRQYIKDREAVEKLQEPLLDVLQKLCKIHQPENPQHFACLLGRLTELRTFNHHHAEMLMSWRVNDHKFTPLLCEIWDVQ
# Summary of the method: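 HepG2 cells transiently transfected with multiple cis-promoter-driven reporter units to measure endogenous transcription factor activity; 24 h exposure. Reporter mRNA read by RT-PCR, FAM labelling, HpaI digestion and capillary electrophoresis. Bidirectional fit versus DMSO.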
# [12] = ATG_ISRE_CIS: Attagene CIS-FACTORIAL HepG2 Assay for human Interferon Regulatory Factor 1 (IRF1) binding to an Interferon-Stimulated Response Element (ISRE) (AID 2282948); details: HepG2 ISRE cis-reporter (Attagene), mRNA transcription readout; actives raise or lower the signal
# Summary of the method: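 HepG2 cells transiently transfected with multiplexed cis-promoter reporter units; after 24 h compound exposure, reporter mRNA quantified by RT-PCR, FAM labelling, HpaI digestion and capillary electrophoresis. Bidirectional fit versus DMSO baseline.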
# [13] = ATG_M_32_CIS: Attagene CIS-FACTORIAL HepG2 Assay for M32 Transcription Factor (Internal Marker) (AID 2282949); details: HepG2 Attagene cis-factorial M32 reporter, mRNA; actives raise or lower the signal;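 also: background control marker of the multiplexed CIS panel rather than a real target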
# Summary of the method: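 Following 24 h chemical exposure of HepG2 cells transiently expressing cis-promoter reporter constructs, reporter transcript levels were determined by RT-PCR with fluorescent labelling and capillary electrophoresis, then fitted bidirectionally against DMSO.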
# [14] = ATG_M_06_CIS: Attagene CIS-FACTORIAL HepG2 Assay for M06 Transcription Factor (Internal Marker) (AID 2282950); details: HepG2 Attagene CIS-FACTORIAL M06 internal marker reporter; actives raise or lower the signal
# Summary of the method: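 HepG2 liver cells, 24 h exposure. Reporter transcripts from transfected cis-element constructs quantified by RT-PCR/capillary electrophoresis fluorescence. Bidirectional curve fit against DMSO.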
# [15] = molecular target: Hypoxia-inducible factor 1-alpha (Homo sapiens) (UniProt Q16665); experiment: ATG_HIF1a_CIS: Attagene CIS-FACTORIAL HepG2 Assay for human Hypoxia Inducible Factor 1 (HIF1A) (AID 2282951); details: HepG2 Attagene cis-factorial HIF1a reporter transcription; actives raise or lower the signal
# Chain of Hypoxia-inducible factor 1-alpha (Homo sapiens) (Q16665 whole entry, looked up): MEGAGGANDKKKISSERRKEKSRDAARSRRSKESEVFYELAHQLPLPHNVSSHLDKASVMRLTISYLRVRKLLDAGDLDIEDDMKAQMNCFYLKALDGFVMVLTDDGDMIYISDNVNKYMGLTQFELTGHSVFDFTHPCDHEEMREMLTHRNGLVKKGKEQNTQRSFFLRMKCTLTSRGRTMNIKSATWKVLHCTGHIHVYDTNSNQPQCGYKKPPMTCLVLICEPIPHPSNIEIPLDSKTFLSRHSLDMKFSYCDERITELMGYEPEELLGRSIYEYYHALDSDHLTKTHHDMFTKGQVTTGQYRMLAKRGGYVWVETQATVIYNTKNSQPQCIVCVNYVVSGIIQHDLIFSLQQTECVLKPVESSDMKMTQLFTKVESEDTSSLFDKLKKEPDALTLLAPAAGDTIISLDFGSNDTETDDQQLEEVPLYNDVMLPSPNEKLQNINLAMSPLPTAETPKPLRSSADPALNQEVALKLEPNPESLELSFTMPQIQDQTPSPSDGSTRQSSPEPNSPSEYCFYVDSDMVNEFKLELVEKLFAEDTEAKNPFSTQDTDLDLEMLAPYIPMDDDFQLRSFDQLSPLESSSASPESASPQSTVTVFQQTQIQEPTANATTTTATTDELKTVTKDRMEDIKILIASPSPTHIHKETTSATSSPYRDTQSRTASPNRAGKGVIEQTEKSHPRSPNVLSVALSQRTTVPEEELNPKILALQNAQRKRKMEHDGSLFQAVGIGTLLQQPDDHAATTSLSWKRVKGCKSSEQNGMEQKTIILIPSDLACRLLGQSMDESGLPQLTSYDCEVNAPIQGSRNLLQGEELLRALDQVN
# Summary of the method: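 HepG2 cells transiently transfected with multiple cis-regulated reporter transcription units measure endogenous transcription factor activity. After 24 h exposure, reporter mRNA is quantified by RT-PCR with 6-FAM labelling, HpaI digestion and capillary electrophoresis. Bidirectional fitting against DMSO.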
# [16] = molecular target: Hepatocyte nuclear factor 6 (Homo sapiens) (UniProt Q9UBC0); experiment: ATG_HNF6_CIS: Attagene CIS-FACTORIAL HepG2 Assay for human Hepatocyte Nuclear Factor 6 (HNF6) (AID 2282952); details: HepG2 Attagene cis-factorial HNF6 reporter transcription; actives raise or lower the signal
# Chain of Hepatocyte nuclear factor 6 (Homo sapiens) (Q9UBC0 whole entry, looked up): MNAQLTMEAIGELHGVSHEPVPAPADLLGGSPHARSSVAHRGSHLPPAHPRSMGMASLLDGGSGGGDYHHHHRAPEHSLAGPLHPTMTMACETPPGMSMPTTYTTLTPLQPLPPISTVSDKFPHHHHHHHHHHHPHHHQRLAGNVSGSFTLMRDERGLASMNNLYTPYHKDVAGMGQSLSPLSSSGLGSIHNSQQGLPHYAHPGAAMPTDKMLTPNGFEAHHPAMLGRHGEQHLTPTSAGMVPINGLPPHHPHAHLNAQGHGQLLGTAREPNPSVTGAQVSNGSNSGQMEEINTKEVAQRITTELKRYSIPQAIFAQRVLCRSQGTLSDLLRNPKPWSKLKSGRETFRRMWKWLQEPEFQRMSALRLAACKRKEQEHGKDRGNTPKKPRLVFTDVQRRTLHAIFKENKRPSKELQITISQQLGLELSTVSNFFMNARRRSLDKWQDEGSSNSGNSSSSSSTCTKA
# Summary of the method: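 Transiently transfected HepG2 cells expressing cis-regulated reporter transcription units were exposed to chemical for 24 h in a 24-well format. Reporter transcript abundance was determined by fluorescence capillary electrophoresis.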
# [17] = molecular target: Heat shock factor protein 1 (Homo sapiens) (UniProt Q00613); experiment: ATG_HSE_CIS: Attagene CIS-FACTORIAL HepG2 Assay for human Heat Shock Transcription Factor 1 (HSE) (AID 2282953); details: HepG2 HSE cis-reporter, Attagene RNA transcription; actives raise or lower the signal
# Chain of Heat shock factor protein 1 (Homo sapiens) (Q00613 whole entry, looked up, the tested form may be a part): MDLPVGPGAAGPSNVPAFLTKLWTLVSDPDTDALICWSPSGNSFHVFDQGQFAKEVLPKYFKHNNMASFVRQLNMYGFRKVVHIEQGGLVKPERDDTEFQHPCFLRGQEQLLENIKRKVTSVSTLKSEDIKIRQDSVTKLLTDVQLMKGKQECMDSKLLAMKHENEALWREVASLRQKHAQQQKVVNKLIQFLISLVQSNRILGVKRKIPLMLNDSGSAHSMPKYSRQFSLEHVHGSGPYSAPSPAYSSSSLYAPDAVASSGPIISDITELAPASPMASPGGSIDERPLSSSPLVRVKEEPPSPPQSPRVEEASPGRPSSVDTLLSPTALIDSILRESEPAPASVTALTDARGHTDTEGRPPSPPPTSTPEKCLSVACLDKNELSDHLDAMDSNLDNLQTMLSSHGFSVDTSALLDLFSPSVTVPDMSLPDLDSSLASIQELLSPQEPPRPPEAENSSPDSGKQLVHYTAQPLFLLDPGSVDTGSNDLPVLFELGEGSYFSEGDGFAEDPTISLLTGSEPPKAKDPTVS
# Summary of the method: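 Endogenous transcription factor activity captured via cis-promoter reporter units transfected into HepG2; treatment lasted 24 h. Fluorescence intensity of reporter fragments analysed with bidirectional curve fitting, DMSO baseline.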
# [18] = ATG_MRE_CIS: Attagene CIS-FACTORIAL HepG2 Assay for human Metal Responsive Element (MRE) (AID 2282954); details: HepG2 MRE cis-reporter transcription, Attagene multiplex; actives raise or lower the signal
# Summary of the method: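 Fluorescent reporter fragments separated by capillary electrophoresis give mRNA induction for the MRE unit after 24 h treatment of transfected HepG2 cells. Endogenous transcription-factor activity is read; DMSO serves as negative control and baseline.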
# [19] = molecular target: Transcription factor E2F1 (Homo sapiens) (UniProt Q01094); experiment: ATG_E2F_CIS: Attagene CIS-FACTORIAL HepG2 Assay for human E2F Transcription Factor 1 (AID 2282935); details: HepG2 Attagene cis-reporter, E2F reporter RNA transcripts; actives raise or lower the signal
# Chain of Transcription factor E2F1 (Homo sapiens) (Q01094 whole entry, looked up): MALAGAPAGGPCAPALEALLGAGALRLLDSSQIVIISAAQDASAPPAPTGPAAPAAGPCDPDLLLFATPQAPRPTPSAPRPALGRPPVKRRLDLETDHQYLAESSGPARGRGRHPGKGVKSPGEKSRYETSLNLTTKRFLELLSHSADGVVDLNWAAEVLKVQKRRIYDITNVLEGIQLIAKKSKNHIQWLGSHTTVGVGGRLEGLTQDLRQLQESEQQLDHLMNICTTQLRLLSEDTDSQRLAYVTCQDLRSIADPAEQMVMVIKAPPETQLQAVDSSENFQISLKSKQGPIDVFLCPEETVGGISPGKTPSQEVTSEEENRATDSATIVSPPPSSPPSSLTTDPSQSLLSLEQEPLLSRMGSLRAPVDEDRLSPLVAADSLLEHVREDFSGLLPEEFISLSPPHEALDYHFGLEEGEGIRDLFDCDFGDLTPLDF
# Summary of the method: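 Measures reporter transcript levels via RT-PCR with capillary electrophoresis detection in HepG2 cells harboring cis-regulated reporter units; 24 h post-dose; bidirectional curve fitting with DMSO as baseline.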
# [20] = ATG_GRE_CIS: Attagene CIS-FACTORIAL HepG2 Assay for human Glucocorticoid Response Elements (GRE) (AID 2282947); details: HepG2 GRE cis-reporter, Attagene multiplex mRNA; actives raise or lower the signal
# Summary of the method: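 Endogenous transcription factor activity is read through cis-element reporter constructs transiently transfected into HepG2 cells. After 24 h treatment, labelled RT-PCR products are resolved by capillary electrophoresis; DMSO sets baseline for bidirectional curve fitting.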
smiles,measurement,setting,value
C=C/C(C)=C/C/C=C(\C)CCC=C(C)C,outcome,[1],inactive
same,outcome,[2],inactive
same,outcome,[3],inactive
same,outcome,[4],inactive
same,AC50,[5],56.8 µM (active)
same,outcome,[6],inactive
same,outcome,[7],inactive
same,outcome,[8],inactive
same,outcome,[9],inactive
same,outcome,[10],inactive
same,outcome,[11],inactive
same,outcome,[12],inactive
same,outcome,[13],inactive
same,outcome,[14],inactive
same,outcome,[15],inactive
same,outcome,[16],inactive
same,outcome,[17],inactive
same,outcome,[18],inactive
CCCCCCCCSCc1cc(C)c(O)c(CSCCCCCCCC)c1,outcome,[19],inactive
same,outcome,[2],inactive
same,outcome,[3],inactive
same,outcome,[5],inactive
same,outcome,[6],inactive
same,outcome,[7],inactive
same,outcome,[8],inactive
same,outcome,[9],inactive
same,outcome,[10],inactive
same,outcome,[11],inactive
same,outcome,[20],inactive
same,outcome,[12],inactive
same,outcome,[13],inactive
same,outcome,[14],inactive
same,outcome,[15],inactive
same,outcome,[16],inactive
same,outcome,[17],inactive
same,outcome,[18],inactive
NC(N)=S,outcome,[19],inactive
same,outcome,[2],inactive
same,outcome,[4],inactive
same,outcome,[5],inactive
same,outcome,[6],inactive
same,outcome,[7],inactive
same,outcome,[8],inactive
same,outcome,[9],inactive
same,outcome,[10],inactive
same,outcome,[11],inactive
same,outcome,[20],inactive
same,outcome,[12],inactive
same,outcome,[13],inactive
same,outcome,[14],inactive
same,outcome,[16],inactive
same,outcome,[18],inactive
CC(C)N(c1ccccc1)C(C)C,outcome,[19],inactive
same,outcome,[2],inactive
same,outcome,[4],inactive
same,outcome,[5],inactive
same,outcome,[6],inactive
same,outcome,[7],inactive
same,outcome,[8],inactive
same,outcome,[9],inactive
same,outcome,[10],inactive
same,outcome,[12],inactive
same,outcome,[13],inactive
same,outcome,[14],inactive
same,outcome,[15],inactive
same,outcome,[16],inactive
same,outcome,[17],inactive
same,outcome,[18],inactive
CC(=O)OC(C)(C)C,outcome,[19],inactive
same,outcome,[2],inactive
same,outcome,[3],inactive
same,outcome,[4],inactive
same,outcome,[5],inactive
same,outcome,[6],inactive
same,outcome,[7],inactive
same,outcome,[8],inactive
same,outcome,[9],inactive
same,outcome,[10],inactive
same,outcome,[13],inactive
same,outcome,[15],inactive
same,outcome,[16],inactive
same,outcome,[17],inactive
CCC(=O)OC(C)(C)C1CC=C(C)CC1 (centres undefined),outcome,[19],inactive
same,outcome,[2],inactive
same,outcome,[3],inactive
same,outcome,[4],inactive
same,AC50,[5],100 µM (active)
same,outcome,[6],inactive
same,outcome,[7],inactive
same,outcome,[8],inactive
same,outcome,[10],inactive
same,outcome,[11],inactive
same,outcome,[12],inactive
same,outcome,[13],inactive
same,outcome,[14],inactive
same,outcome,[15],inactive
same,outcome,[16],inactive
same,outcome,[17],inactive
same,outcome,[18],inactive
CCCC1CCOC(C)S1 (centres undefined),outcome,[1],inactive
same,outcome,[2],inactive
same,outcome,[3],inactive
same,outcome,[4],inactive
same,outcome,[5],inactive
same,outcome,[6],inactive
same,outcome,[7],inactive
same,outcome,[8],inactive
same,outcome,[9],inactive
same,outcome,[10],inactive
same,outcome,[20],inactive
same,outcome,[12],inactive
same,outcome,[13],inactive
same,outcome,[14],inactive
same,outcome,[15],inactive
same,outcome,[16],inactive
same,outcome,[17],inactive
same,outcome,[18],inactive
CCCCCCCCOC(C)=O,outcome,[19],inactive
same,outcome,[2],inactive
same,outcome,[3],inactive
same,outcome,[4],inactive
same,outcome,[5],inactive
same,outcome,[6],inactive
same,outcome,[7],inactive
same,outcome,[8],inactive
same,outcome,[9],inactive
same,outcome,[10],inactive
same,outcome,[12],inactive
same,outcome,[13],inactive
same,outcome,[14],inactive
same,outcome,[15],inactive
same,outcome,[16],inactive
same,outcome,[17],inactive
same,outcome,[18],inactive
